The results in this text go back to ChEMBL document CHEMBL3988442, “University of Dundee, Small-Polar-MMV Screening Library” (2021).

SMILES strings stand for the structures. For some of these results: Entries with a potency or affinity are not part of this list.

Holding throughout (set-up): scale not given: direction of the effect not stated beside the values
Test [1] addresses Protein translocase subunit SecA (Escherichia coli (strain K12)) (UniProt P10408). Kind of test: Assay to Identify E. coli SecA ATPase Inhibitors. The note with it: 30 µM. It counts as functional.
Test [2] concerns the target T1, Ubiquitin-activating enzyme e1, putative (Leishmania donovani (strain BPK282A1)) (UniProt E9BSI1).
T1 sequence (whole entry): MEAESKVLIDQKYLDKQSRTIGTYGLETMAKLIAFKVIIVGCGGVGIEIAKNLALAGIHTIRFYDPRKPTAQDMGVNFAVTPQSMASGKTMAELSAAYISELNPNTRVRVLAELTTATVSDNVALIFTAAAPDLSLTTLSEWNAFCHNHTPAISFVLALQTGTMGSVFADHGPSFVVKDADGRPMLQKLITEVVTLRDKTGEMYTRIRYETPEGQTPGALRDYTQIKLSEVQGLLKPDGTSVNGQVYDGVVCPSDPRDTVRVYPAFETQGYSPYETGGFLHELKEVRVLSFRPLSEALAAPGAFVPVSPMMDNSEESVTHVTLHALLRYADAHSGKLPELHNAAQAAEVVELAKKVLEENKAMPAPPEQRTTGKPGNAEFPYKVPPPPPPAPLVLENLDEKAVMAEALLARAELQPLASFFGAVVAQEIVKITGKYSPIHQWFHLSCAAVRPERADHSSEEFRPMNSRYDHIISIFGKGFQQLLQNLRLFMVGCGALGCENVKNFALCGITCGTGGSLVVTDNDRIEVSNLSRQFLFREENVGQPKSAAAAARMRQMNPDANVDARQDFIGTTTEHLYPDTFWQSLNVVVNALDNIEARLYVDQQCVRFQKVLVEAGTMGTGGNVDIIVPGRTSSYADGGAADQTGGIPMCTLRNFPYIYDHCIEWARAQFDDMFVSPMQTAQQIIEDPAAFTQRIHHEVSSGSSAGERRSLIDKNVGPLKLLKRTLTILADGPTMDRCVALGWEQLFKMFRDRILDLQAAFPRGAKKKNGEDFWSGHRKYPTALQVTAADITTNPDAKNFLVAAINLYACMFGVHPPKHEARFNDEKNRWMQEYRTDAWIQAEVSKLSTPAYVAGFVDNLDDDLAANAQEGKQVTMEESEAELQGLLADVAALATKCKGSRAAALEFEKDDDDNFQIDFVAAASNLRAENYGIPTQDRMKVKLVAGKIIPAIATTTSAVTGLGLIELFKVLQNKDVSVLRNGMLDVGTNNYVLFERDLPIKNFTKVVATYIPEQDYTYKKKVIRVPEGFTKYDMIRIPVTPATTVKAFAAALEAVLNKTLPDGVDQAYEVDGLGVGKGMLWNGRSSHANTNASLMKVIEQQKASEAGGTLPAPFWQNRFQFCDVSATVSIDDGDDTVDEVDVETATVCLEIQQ
The experiment in a line: Leishmania donovani Ubiquitin Activating Enzyme (LdE1). It counts as functional. The note with it: 30 µM.

Test [3] deals with AMP-activated protein kinase, AMPK (Homo sapiens) (UniProt P54646+O43741+P54619+Q9UGJ0+Q9Y478+Q13131+Q9UGI9). The experiment in a line: AMP-dependent Kinase enzyme assay. An in vitro enzyme assay that detects ADP turnover that is directly proportional to AMPK activity. This uses naive AMPK that is activated during the assay with MK-8722. The format is functional. The note with it: 30 µM.

Test [4] addresses Sialic acid-binding Ig-like lectin 9 (Homo sapiens) (UniProt Q9Y336). Kind of test: Hs-Siglec9 ALPHAscreen SOP 20170721. The note with it: 10 µM. (In general: Alpha assays give light when donor and acceptor beads are brought close together.)
Another test deals with Trypanosoma cruzi. Kind of test: Trypanosoma cruzi phosphomannomutase and mannose-1-phosphate guanylyltransferase assay. It counts as functional. The conditions noted are these: 10 µM.
Test [5] has as its target T2, Arginase-2, mitochondrial (Homo sapiens) (UniProt P78540).
T2 sequence (whole entry): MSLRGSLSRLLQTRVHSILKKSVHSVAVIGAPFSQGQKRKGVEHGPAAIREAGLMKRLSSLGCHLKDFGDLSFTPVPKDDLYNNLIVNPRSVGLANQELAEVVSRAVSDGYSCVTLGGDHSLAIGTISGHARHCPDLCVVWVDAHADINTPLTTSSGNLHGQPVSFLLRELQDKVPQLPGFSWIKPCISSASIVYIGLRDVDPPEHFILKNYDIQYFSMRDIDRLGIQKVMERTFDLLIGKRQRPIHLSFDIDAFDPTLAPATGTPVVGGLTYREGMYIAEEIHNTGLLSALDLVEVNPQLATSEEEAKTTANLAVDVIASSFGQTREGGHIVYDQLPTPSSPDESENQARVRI
Kind of test: in vitro enzyme assay to detect the production of urea directly proportional to the activity of Arginase II. Further: in the data most compounds retested in dose-response had high values. It counts as functional. The conditions noted are these: 33.3 µM.

Test [6] has as its target T3, Proteasome subunit beta (Trypanosoma cruzi) (UniProt O96673).
T3 sequence (whole entry): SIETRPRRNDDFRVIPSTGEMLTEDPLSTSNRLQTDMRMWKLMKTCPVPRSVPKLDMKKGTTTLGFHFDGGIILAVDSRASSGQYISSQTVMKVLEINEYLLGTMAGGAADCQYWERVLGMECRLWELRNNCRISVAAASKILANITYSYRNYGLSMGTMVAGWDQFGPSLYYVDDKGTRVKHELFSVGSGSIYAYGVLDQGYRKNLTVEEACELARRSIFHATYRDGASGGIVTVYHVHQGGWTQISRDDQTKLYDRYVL
Kind of test: Trypanosoma cruzi proteasome chymotrypsin-like activity (TcProtChymo) assay. Further: in the data most compounds retested in dose-response had high values. It counts as functional. The note with it: 9.37 µM.

The species entered for another test is Homo sapiens. Kind of test: To identify inhibition of the IFN signalling (Jak-Stat) pathway via expression of an eGFP reporter gene under the control of an IFN-stimulated response element (ISRE) containing MxA promoter. The format is functional. The note with it: 30 µM.
For test [7], the target named is T4, Tyrosyl-tRNA synthetase, putative (Trypanosoma cruzi (strain CL Brener)) (UniProt Q4DSP6).
T4 sequence (whole entry): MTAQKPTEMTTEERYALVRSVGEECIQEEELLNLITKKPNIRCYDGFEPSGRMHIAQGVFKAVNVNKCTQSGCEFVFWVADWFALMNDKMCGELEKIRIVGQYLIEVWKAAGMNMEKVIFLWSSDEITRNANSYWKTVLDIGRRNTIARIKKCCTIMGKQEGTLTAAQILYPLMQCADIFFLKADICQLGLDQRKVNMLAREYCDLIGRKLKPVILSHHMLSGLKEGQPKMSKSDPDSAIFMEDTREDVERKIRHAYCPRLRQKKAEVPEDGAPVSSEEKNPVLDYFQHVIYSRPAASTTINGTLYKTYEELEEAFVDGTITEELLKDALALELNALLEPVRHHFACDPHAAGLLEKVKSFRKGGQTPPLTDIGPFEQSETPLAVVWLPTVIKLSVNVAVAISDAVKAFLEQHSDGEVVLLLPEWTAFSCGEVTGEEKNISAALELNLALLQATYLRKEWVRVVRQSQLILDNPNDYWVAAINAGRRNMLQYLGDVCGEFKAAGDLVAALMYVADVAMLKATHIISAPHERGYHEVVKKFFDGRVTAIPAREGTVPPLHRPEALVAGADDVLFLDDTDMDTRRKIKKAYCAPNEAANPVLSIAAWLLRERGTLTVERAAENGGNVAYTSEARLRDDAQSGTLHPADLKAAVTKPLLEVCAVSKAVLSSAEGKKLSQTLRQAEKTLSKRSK
Kind of test: Trypanosoma cruzi tyrosyl tRNA synthetase (TcYRS) _High Tyrosine SOP. Further: in the data most compounds retested in dose-response had high values. The format is functional. The note with it: 30 µM.

Test [8] addresses T4, Tyrosyl-tRNA synthetase, putative (Trypanosoma cruzi (strain CL Brener)). The experiment in a line: Trypanosoma cruzi tyrosyl tRNA synthetase (TcYRS) SOP. It counts as functional. The conditions noted are these: 30 µM.
Test [9] has as its target Chromo domain-containing protein 1 (Saccharomyces cerevisiae (strain ATCC 204508 / S288c) (Baker's yeast)) (UniProt P32657). The experiment in a line: ScCHD-1 Enzyme Inhibition Assay. Further: in the data most compounds retested in dose-response had high values. It counts as functional. The note with it: 30 µM.

Chain of Chromo domain-containing protein 1 (Saccharomyces cerevisiae (strain ATCC 204508 / S288c) (Baker's yeast)) (P32657 whole entry, the tested form may be a part): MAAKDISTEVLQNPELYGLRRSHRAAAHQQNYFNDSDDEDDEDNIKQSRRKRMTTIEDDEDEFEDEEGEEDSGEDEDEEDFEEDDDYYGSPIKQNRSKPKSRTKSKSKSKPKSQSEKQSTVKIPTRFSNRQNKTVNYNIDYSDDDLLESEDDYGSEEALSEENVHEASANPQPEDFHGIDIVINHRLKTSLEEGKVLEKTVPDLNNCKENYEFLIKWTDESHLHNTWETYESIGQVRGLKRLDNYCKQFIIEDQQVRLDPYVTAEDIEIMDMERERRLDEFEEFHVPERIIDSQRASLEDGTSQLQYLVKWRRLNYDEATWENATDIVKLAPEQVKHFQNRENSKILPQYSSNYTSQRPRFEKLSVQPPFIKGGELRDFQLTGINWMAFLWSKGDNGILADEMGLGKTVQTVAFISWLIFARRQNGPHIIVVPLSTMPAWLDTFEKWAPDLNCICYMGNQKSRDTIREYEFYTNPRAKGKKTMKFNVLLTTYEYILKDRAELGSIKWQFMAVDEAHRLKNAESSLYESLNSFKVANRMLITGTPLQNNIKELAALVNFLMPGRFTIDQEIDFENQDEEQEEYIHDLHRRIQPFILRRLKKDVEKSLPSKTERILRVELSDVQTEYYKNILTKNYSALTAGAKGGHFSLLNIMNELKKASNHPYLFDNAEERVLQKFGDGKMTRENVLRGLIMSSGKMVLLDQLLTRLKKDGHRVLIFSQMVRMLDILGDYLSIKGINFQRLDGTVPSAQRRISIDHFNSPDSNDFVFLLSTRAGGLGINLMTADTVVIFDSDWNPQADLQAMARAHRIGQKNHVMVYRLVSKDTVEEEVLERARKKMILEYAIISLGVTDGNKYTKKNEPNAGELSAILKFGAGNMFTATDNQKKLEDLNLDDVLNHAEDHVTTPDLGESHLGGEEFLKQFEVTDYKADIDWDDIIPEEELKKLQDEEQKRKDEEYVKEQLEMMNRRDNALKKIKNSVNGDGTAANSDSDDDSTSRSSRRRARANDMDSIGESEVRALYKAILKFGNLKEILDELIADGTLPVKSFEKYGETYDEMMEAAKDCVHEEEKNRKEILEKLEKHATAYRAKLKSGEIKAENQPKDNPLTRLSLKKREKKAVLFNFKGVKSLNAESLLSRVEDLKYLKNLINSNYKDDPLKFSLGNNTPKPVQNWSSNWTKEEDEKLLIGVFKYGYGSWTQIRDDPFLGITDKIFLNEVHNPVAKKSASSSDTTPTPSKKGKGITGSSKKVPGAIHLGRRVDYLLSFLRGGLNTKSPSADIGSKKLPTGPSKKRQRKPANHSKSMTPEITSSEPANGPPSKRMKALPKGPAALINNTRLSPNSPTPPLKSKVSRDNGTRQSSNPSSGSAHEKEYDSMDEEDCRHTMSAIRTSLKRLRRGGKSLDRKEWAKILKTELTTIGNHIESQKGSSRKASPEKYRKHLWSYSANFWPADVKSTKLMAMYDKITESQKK
Chain of Protein translocase subunit SecA (Escherichia coli (strain K12)) (P10408 whole entry): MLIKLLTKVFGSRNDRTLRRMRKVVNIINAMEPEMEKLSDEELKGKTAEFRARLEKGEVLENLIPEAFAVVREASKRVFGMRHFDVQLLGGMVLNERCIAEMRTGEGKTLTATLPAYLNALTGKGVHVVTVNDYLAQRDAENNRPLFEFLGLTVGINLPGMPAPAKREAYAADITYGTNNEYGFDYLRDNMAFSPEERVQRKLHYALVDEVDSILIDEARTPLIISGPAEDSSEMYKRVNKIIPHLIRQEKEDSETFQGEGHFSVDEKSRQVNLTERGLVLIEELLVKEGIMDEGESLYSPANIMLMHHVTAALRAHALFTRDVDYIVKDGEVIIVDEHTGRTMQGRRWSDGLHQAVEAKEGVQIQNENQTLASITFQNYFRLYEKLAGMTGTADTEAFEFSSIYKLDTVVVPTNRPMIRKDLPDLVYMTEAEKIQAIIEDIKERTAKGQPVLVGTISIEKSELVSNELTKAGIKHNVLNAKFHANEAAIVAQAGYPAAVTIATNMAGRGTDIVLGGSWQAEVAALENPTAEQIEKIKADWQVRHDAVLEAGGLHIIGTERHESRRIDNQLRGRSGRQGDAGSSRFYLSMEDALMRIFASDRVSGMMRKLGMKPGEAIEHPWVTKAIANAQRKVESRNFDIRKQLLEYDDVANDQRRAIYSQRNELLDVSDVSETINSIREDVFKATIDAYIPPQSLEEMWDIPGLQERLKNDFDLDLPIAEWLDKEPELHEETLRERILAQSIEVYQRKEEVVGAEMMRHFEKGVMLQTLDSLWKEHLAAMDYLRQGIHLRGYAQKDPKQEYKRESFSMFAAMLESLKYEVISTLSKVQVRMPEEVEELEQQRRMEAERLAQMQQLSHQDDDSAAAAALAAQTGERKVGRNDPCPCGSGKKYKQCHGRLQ
Chain of Sialic acid-binding Ig-like lectin 9 (Homo sapiens) (Q9Y336 whole entry): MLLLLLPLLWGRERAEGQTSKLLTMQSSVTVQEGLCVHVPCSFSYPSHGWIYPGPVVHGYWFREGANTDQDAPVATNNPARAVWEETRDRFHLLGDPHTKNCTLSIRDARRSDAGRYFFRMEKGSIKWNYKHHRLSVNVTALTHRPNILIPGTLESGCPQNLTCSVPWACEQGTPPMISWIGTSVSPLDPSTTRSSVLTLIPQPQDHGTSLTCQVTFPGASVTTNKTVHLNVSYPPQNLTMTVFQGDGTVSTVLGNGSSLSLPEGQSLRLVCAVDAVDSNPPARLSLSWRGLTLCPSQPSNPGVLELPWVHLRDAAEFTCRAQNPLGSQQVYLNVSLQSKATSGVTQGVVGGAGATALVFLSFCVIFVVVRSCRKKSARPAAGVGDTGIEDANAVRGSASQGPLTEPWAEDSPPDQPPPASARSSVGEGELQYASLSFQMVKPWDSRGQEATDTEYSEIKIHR

Regarding `COCCC(=O)N1C[C@@H]2COC[C@]2(COCc2cccnc2)C1`, the Percent Effect in test [1] is -1.17%; in test [2], 13%; in [3] it was 1.86%; in [4], -1.48%; with Trypanosoma cruzi, -14.7%; in [5], 12.3%. Further, the Percent Effect in test [6] is 12%; in the test filed under Homo sapiens it was 17.3%; in test [7], -1.06%; in [8], 8.97%; in [9], -8.34%.

On to `CS(=O)(=O)NCCCNC(=O)c1cccc(-n2cccc2)c1`, for which the Percent Effect in test [1] is -5.41%; in test [2] it was 15.8%; in test [3], 0.491%; in test [4], -5%; with Trypanosoma cruzi it was 2.04%; in test [5], 1.18%. Further, the Percent Effect is 15.8% in test [6]; 1.58% in the test listed under Homo sapiens; 1.06% in test [7]; 13% in test [8]; -6.62% in test [9].

With `CN(C)C(=O)COC[C@]12COC[C@H]1CN(CC1CCC1)C2`, the Percent Effect in test [1] was 1.38%; in test [2], 2.7%; in test [3] it was -10.5%; in test [4] it was 19.2%; with Trypanosoma cruzi it was 4.79%; in test [5], 6.7%. For the same compound, the Percent Effect in test [6] is 7.12%; in the test filed under Homo sapiens, 8.3%; in test [7], 2.15%; in test [8], 3.7%; in test [9] it was -9.34%.

For the compound `Cc1n[nH]cc1CNc1ccc2c(c1)CN(C(=O)OC(C)(C)C)CC2`, the Percent Effect was -2.19% in test [1]; 5.2% in [2]; -9.51% in [3]; 0.686% in [4]; 2.26% in the test on Trypanosoma cruzi; -8.28% in test [5]. For the same compound, the Percent Effect in test [6] was 15.5%; in the test filed under Homo sapiens, 68.8%; in test [7] it was 2.15%; in test [8] it was 3.7%; in test [9], -6.66%.

Turning to `Cc1cc(C)c(CNC(=O)NCC(c2ccccc2)N(C)C)c(=O)[nH]1` (stereo unspecified), the Percent Effect in [1] was -3.19%; in test [2], -2.63%; in [3], -5.47%; in test [4] it was 13.4%; with Trypanosoma cruzi, 2.52%; in test [5], 1.08%. For the same compound, the Percent Effect was -0.592% in test [6]; 4% in the test filed under Homo sapiens; 7.39% in test [7]; 18.5% in [8]; -3.01% in test [9].

`Cc1cnn(C2CCCN(C(=O)CCCNc3ncccn3)C2)c1` (stereo unspecified): the Percent Effect in [1] was 0.326%; in test [2] it was 21.6%; in [3], -4.82%; in [4] it was -6.78%; in the test with Trypanosoma cruzi, -4.62%; in test [5], 0%. Besides, the Percent Effect in test [6] is 10.3%; in the test filed under Homo sapiens, 6.71%; in test [7], -13.3%; in test [8], 16.1%; in test [9] it was -4.22%.

On to `Cc1cccc(CC(=O)NCCCOC(C)C)c1`, for which the Percent Effect in [1] was -0.872%; in test [2], 18.2%; in [3], 0.619%; in test [4], -8.05%; in the test on Trypanosoma cruzi, -3.75%; in test [5] it was 0.712%. For the same compound, the Percent Effect in test [6] is 9.8%; in the test filed under Homo sapiens, 27.8%; in test [7], 9.71%; in test [8], 19.5%; in [9], -7.62%.

Consider `N#Cc1ccccc1CN1C[C@@H]2CC[C@H](C1)N(CC1CC1)C2=O`, for which the Percent Effect in [1] is -0.53%; in test [2], 13.5%; in test [3] it was -0.476%; in [4] it was 12.4%; with Trypanosoma cruzi, 1.74%; in [5], 2.38%. The Percent Effect is 13.4% in test [6]; 4.71% in the test listed under Homo sapiens; 4.76% in test [7]; 14.6% in [8]; -0.908% in test [9].

For `O=C(c1cccc(S(=O)(=O)NCCCc2ccco2)c1)N1CCOCC1`, the Percent Effect in [1] is -4.29%; in test [2] it was 2.74%; in [3], 6.53%; in [4] it was -4.06%; in the test with Trypanosoma cruzi, 1.37%; in test [5], 1.82%. The Percent Effect in test [6] is 5.86%; in the test filed under Homo sapiens, -5.12%; in test [7], 7.53%; in [8], 15%; in test [9], -2.3%.

For `CC(C)Oc1ncccc1CNC(=O)N1CCC1c1ccccc1` (stereo unspecified), the Percent Effect in [1] is -7.94%; in test [2] it was 13.2%; in test [3], -8.45%; in [4], 2.16%; in the test with Trypanosoma cruzi it was 11.3%; in [5] it was -0.766%. In addition, the Percent Effect in test [6] was 9.69%; in the test listed under Homo sapiens, 23.3%; in test [7] it was 7.35%; in test [8], 17.1%; in [9] it was -12%.

Consider `C[C@@H]1C[C@@H]2CCN(C(=O)c3cnccn3)C[C@H]2O1`, for which the Percent Effect in test [1] was -2.4%; in test [2], -2.7%; in test [3], 5.23%; in test [4] it was -2.15%; in the test with Trypanosoma cruzi it was -1.95%; in test [5], 0.417%. In addition, the Percent Effect in test [6] was -0.592%; in the test filed under Homo sapiens it was 3.34%; in test [7], 1.98%; in [8], -3.66%; in test [9], -0.0529%.
